Screening results: PubChem BioAssay, National Center for Advancing Translational Sciences (NCATS)
TRb-SRC2 inh: qHTS for Inhibitors of the Interaction of Thyroid Hormone Receptor and Steroid Receptor Coregulator 2; Potency, µM (series often up to 106 µM), actives largely listed as inhibitors; TRbeta-SRC2 peptide binding, fluorescence polarization; receptor liganded with 1 µM T3; 280,000 compounds, 0.065% hits; note: nearly all actives have a fitted effect of over 50% in size
Target sequence (P10828 whole entry, looked up): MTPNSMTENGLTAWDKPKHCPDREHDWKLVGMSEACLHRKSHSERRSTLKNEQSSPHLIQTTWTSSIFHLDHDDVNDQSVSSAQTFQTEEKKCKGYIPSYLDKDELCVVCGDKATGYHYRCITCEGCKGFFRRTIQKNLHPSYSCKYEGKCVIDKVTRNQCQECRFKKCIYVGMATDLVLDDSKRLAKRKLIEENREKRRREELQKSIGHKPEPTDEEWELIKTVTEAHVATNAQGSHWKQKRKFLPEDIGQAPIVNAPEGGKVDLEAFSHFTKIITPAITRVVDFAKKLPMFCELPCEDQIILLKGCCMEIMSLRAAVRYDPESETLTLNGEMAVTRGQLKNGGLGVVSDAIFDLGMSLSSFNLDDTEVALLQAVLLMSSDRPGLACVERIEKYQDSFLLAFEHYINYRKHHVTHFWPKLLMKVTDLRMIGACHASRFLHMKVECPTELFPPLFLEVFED
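Binding of a 20-amino-acid Texas Red SRC2 peptide (20 nM) to TRb ligand-binding domain (0.6 uM) with agonist T3 at 1 uM was followed by fluorescence polarization after a 5 hr room-temperature incubation.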
TR SRC2 fluor cs: Total Fluorescence Counterscreen for Inhibitors of the Interaction of Thyroid Hormone Receptor and Steroid Receptor Coregulator 2; AID 1479, 2009; Potency, µM (titrated, usually from 106 µM); TRb/SRC2 Texas Red total fluorescence interference; 280,000 compounds, 0.29% hits; active = well fitted curve in either direction with a large enough effect; inconclusive = small, poorly fitted or top-dose-only effect
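Human TRβ ligand-binding domain (0.6 uM) and Texas Red SRC2 peptide (20 nM) in Tris buffer with 1 uM T3 and 5% DMSO were incubated with pinned compound for 5 hr at ambient temperature. Total fluorescence was computed as S + 2P (555/632 nm).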
Tau fibril ThT: qHTS for Inhibitors of Tau Fibril Formation, Thioflavin T Binding. 270,000 compounds, 2.1% hits. Potency, µM (top dose mostly 57.4 µM), hits mostly inhibitors. AID 1460, 2008. recombinant tau K18 P301L, heparin-induced fibrillization, ThT fluorescence; note: nearly all actives have a fitted effect of over 55% in size
Target sequence (P10636 561-689 P618L limits assumed): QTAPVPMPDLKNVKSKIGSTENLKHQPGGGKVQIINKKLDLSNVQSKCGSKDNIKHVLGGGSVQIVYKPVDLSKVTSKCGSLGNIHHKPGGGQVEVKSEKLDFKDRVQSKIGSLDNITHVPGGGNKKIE
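Recombinant human tau K18 fragment […] carrying P301L, 15 uM unlabeled plus 0.24 uM Alexa 594-labeled, was fibrillized with 20 uM heparin in 100 mM sodium acetate pH 7 for 6 hr at 37 C; 30 uM ThT fluorescence read after 1 hr.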
Tau FP inhib: qHTS for Inhibitors of Tau Fibril Formation, Fluorescence Polarization; Microtubule-associated protein tau (Homo sapiens), P10636; K18 P301L tau heparin fibrillization, Alexa594 FP, 6 h; Potency, µM (highest dose often 57.7 µM), hits mostly inhibitors; 280,000 compounds, 0.39% hits; AID 1468, 2008; note: nearly all actives have a fitted effect of over 55% in size
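Human K18 P301L fragment (15 uM unlabeled plus 0.24 uM Alexa 594-labeled) in 100 mM sodium acetate pH 7 with compound, aggregation induced by 20 uM heparin for 6 hr at 37 C. ThT (30 uM) added for 1 hr, then Alexa 594 FP read.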
Tau fluor cs: Counterscreen qHTS for Inhibitors of Tau Fibril Formation, Fluorescence Polarization. tau K18 P301L Alexa594 fluorescence, heparin fibrillization. 280,000 compounds, 0.93% hits. Potency, µM (top dose mostly 57.7 µM); note: nearly all actives have a fitted effect of over 55% in size
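Human tau K18 P301L (15 uM unlabeled, 0.24 uM Alexa 594-labeled) in 100 mM sodium acetate pH 7 with 20 uM heparin, 6 hr at 37 C. ThT 30 uM added, 1 hr ambient; Alexa 594 FP and total fluorescence read at 555/632 nm.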
Each line names hits and unclear results; the compound was inactive in the other large screens; [ ] = another dose, or the depositor's remark. Compounds with a hit are over-represented: about 3.1% of the library has one in this group of screens. Unless noted, calls come from the whole dose curve; as a rule, active = well fitted curve in the direction sought with a large enough effect; inconclusive = small, poorly fitted or top-dose-only effect, or another doubt; inactive = no such curve, though single readings can be large; an effect the other way counts as inactive or inconclusive.

COc1cc2c(cc1NC(=O)Nc1ccccc1)oc1ccccc12	Tau fluor cs 7.08µM[quencher]
COc1cccc(N=Nc2c(=O)[nH]n3c(C)cc(C)nc23)c1	Tau fibril ThT inconclusive
CCN(CC)S(=O)(=O)c1ccc(N=NC2=C(O)CC(C)(C)CC2=O)cc1	none
Cc1ccc(-c2cc3ncc(C(=O)c4cc(Cl)c(C)cc4O)cn3n2)cc1	Tau FP inhib inconclusive
COc1ccccc1-n1c(SCC(=O)c2ccc(O)cc2O)nc2cc([N+](=O)[O-])ccc21	Tau FP inhib inconclusive, Tau fluor cs 10µM[quencher]
CCOc1ccccc1NC(=O)CC(c1ccc(F)cc1)N1Cc2ccccc2C1=O (stereo unspecified)	none
Cc1cc(C)c2nc(NC(=O)c3ccc(S(=O)(=O)N4CCCC4)cc3)sc2c1	Tau FP inhib inconclusive
COC(=O)[C@H](C)[C@H](CC(C)C)NC(=O)[C@H](C)[C@H](CC(C)C)NC(=O)c1ccccn1	none (no result: Tau fibril ThT, Tau FP inhib, Tau fluor cs)
O=C(O)CC/C(=C\c1ccc(Cl)c([N+](=O)[O-])c1)c1nc2ccccc2s1	none
CN(Cc1ccccc1)C(=O)c1ccc2c(c1)N(Cc1ccc(Cl)cc1)C(=O)c1ccccc1S2=O (stereo unspecified)	none
O=C(O)c1ccc(N/N=C/c2cc3c(cc2[N+](=O)[O-])OCO3)cc1	Tau fibril ThT 14µM
O=C(Nc1ccccc1)Nc1sccc1-c1nc2ccccc2s1	Tau fibril ThT inconclusive, Tau FP inhib inconclusive, Tau fluor cs inconclusive
N#CCCn1nc(-c2ccccc2)cc1Nc1ccccc1NC(=O)C(F)(F)F	none
O=C(NCc1ccccc1)c1ccc2c(=O)[nH]c3c(C(=O)NCC4CCCO4)sc(=S)n3c2c1 (stereo unspecified)	Tau fibril ThT 14µM, Tau fluor cs inconclusive
Cc1cc(Nc2cccc(C(F)(F)F)c2)nc2ccc(NC(=O)Cc3ccc(Cl)cc3)cc12	Tau fibril ThT inconclusive, Tau FP inhib inconclusive, Tau fluor cs 7.9µM[quencher]
COc1cccc(NC(=O)C2CCN(S(=O)(=O)c3ccc4[nH]c5c(c4c3)CCCCC5)CC2)c1	Tau fluor cs 6.3µM[quencher]
CCOc1ccc(-c2nonc2NC(=O)c2ccc(C)cc2)cc1OCC	none
COc1ccc(-c2noc(CSc3nnc(-c4ccncc4)n3-c3ccc(OC)cc3)n2)cc1	TRb-SRC2 inh inconclusive, TR SRC2 fluor cs 0.25µM[quencher], Tau fibril ThT inconclusive
COc1ccc(-c2ccc(C(c3c(C)[nH][nH]c3=O)c3c(C)[nH][nH]c3=O)o2)c([N+](=O)[O-])c1	TRb-SRC2 inh inconclusive, Tau fibril ThT 7.9µM, Tau FP inhib inconclusive
O=S(=O)(c1ccc(Cl)cc1)N1CCC(N2CCOCC2)CC1	none
CC1CCC2C(=O)OC(Cc3ccccc3)CN2C1c1ccc(Br)cc1 (stereo unspecified)	Tau fibril ThT inconclusive
CCOc1cc2c3c(c1)C(C)=CC(C)(C)N3C(=O)C2=O	Tau fibril ThT inconclusive
O=C(Cc1ccc(F)cc1)Nc1cccc(-c2nc3cccnc3s2)c1	Tau fibril ThT inconclusive
Cc1ccc(NC(=O)/C(C#N)=C/c2cc(C)n(-c3ccc(Br)cc3)c2C)cc1C	none
CCOc1ccc(CC(=O)NCC(c2cccs2)S(=O)(=O)c2ccc(F)c(C)c2)cc1 (stereo unspecified)	none
O=C(Nc1ccccc1Br)C(Cc1ccccc1)NS(=O)(=O)c1cccc2nsnc12 (stereo unspecified)	Tau fluor cs inconclusive
NC(=O)c1sc2nc(-c3ccco3)ccc2c1N	Tau fibril ThT 6.3µM, Tau fluor cs inconclusive
Cc1ccsc1/C=C/C1=Cc2c(sc(NC(=O)CSc3n[nH]c(N)n3)c2C#N)C(C)(C)C1	Tau fibril ThT 16µM, Tau fluor cs inconclusive
Oc1ccc(NCc2cccc(OCc3ccc(F)cc3)c2)cc1	TRb-SRC2 inh 11µM, Tau fibril ThT 22µM, Tau FP inhib inconclusive, Tau fluor cs inconclusive
CCOC(=O)c1cc2c(ccn2C)n1CC(=O)Nc1ccc(F)cc1	Tau fibril ThT 28.2µM, Tau FP inhib inconclusive, Tau fluor cs inconclusive
COc1ccc(C2=NN(CC(=O)NCCc3ccc(OC)c(OC)c3)C(=O)CC2)cc1	none
COc1ccccc1CNC(=O)c1cccc(-c2ccccc2OC)n1	none
O=c1cc(-c2ccc(O)c(-c3c(O)cc(O)c4c(=O)cc(-c5ccc(O)cc5)oc34)c2)oc2cc(O)cc(O)c12	TRb-SRC2 inh inconclusive, Tau fibril ThT 14.1µM, Tau FP inhib inconclusive, Tau fluor cs inconclusive
Cc1cc(SCC(=O)N/N=C/c2ccc(O)cc2O)c(C)cc1Br	Tau fibril ThT inconclusive, Tau fluor cs 16µM[quencher]
Fc1cccc2sc(Nc3nc4cc5c(cc4s3)OCO5)nc12	Tau fibril ThT 7.9µM, Tau fluor cs 7.9µM[quencher]
COc1cccc(-c2nc(NC(C)C)c3ccccc3n2)c1O	Tau fibril ThT 18µM, Tau fluor cs 16µM[quencher]
CC(=O)Nc1ccc(-c2cc(C(=O)O)c3c(-c4ccccc4)[nH]nc3n2)cc1	none
CN(C)/N=C/c1c(O)ccc2ccccc12	Tau fibril ThT inconclusive, Tau fluor cs inconclusive
CN(C)S(=O)(=O)c1ccc(C(=O)NCCSc2c(-c3ccc(Cl)cc3)[nH]c3ccccc23)cc1	Tau fluor cs 14.1µM[quencher]
Cc1ccc2[nH]cc(C(c3ccccc3)c3ccc(C)s3)c2c1 (stereo unspecified)	Tau fluor cs 10µM[quencher]
Cc1cc2oc(C(=O)Nc3ccc(S(=O)(=O)N(C)Cc4ccccc4)cc3)cc(=O)c2cc1C	none
CCOC(=O)c1ccc(NC(=O)Nc2ccc3c4c(cccc24)C(=O)N3CC)cc1	Tau fibril ThT inconclusive, Tau fluor cs 3.16µM[quencher]
COc1cccc(C2CC(=O)N3CN(C4CCCCC4)CSC3=C2C#N)c1 (stereo unspecified)	Tau fibril ThT 35.5µM, Tau FP inhib inconclusive
COc1ccc(NC(=O)CN2C(=O)CC(c3ccc(C)c(C)c3)=Nc3ccccc32)cc1OC	Tau fibril ThT inconclusive, Tau fluor cs 25µM[quencher]
Cc1ccc(CSCC(=O)N2CCN(c3cc(Cl)ccc3C)CC2)cc1	none
C(=N\Nc1nc2ccccc2[nH]1)/c1ccccc1	Tau fibril ThT inconclusive
COc1ccc(C2CC(=O)c3cc(-c4nc(-c5cccc([N+](=O)[O-])c5)cs4)c(=O)n(-c4ccccc4)c3C2)cc1 (stereo unspecified)	Tau fluor cs inconclusive
Cc1ccc(S(=O)(=O)C(CNC(=O)C(=O)NCc2ccc(Cl)cc2)c2cccs2)cc1 (stereo unspecified)	none
CCN(CC)S(=O)(=O)c1nnc(NC(=O)COc2ccc(C)cc2)s1	Tau fibril ThT inconclusive
CCN(CC)S(=O)(=O)c1nnc(NC(=O)COc2cccc(C)c2)s1	TR SRC2 fluor cs 3.2µM[quencher], Tau fibril ThT inconclusive
